The campaign covered roughly 5,500 compounds. About 2,000 (36%) were called active. Roughly 18% stayed inconclusive and do not appear here. Rule as the data show it: active = normalized growth mostly below about 0.91 (no sharp cut-off); inconclusive = no clear call, values can overlap the other calls; inactive = mostly above about 0.92. Some of the results follow.
Experiment: chemical genetic growth profiling, strain panel (AID 1159580);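 also: tested at 20 µM; growth read once vehicle control cultures reached saturation at 30 °C; 1 = growth at the plate median or of vehicle wells; lower values mean less growth of the strain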
Conditions: S. cerevisiae deletion strains, growth OD
[1] = locus YHR030C, strain SLT2, active compounds read low
[2] = locus YJL095W, strain BCK1, active compounds read low

Measured: normalized growth

CC(C)CCCC(C)C1CCC2C3CCC4CC(=O)CCC4(C)C3CCC12C (stereo unspecified)
inactive: locus YAL013W, strain DEP1, active compounds read low 1.01 | locus YBR021W, strain FUR4, active compounds read low 1.02 | locus YBR229C, strain ROT2, active compounds read low 1 | locus YCL029C, strain bik1, active compounds read low 1.02 | locus YDL035C, strain GPR1, active compounds read low 1.06 | locus YDL074C, strain BRE1, active compounds read low 1.07 | locus YDL101C, strain DUN1, active compounds read low 1.02 | locus YDL134C, strain PPH21, active compounds read low 1.03 | locus YDL185W, strain tfp1, active compounds read low 1.01 | locus YDL192W, strain arf1, active compounds read low 1.05 | locus YDR101C, strain arx1, active compounds read low 1.02 | locus YDR150W, strain NUM1, active compounds read low 1 | locus YDR162C, strain NBP2, active compounds read low 1.05 | locus YDR318W, strain mcm21, active compounds read low 1.01 | locus YDR388W, active compounds read low 1.02 | locus YDR502C, strain sam2, active compounds read low 1.01 | locus YEL061C, strain CIN8, active compounds read low 1.02 | locus YER110C, active compounds read low 1.02 | locus YER155C, strain BEM2, active compounds read low 1 | locus YER167W, strain BCK2, active compounds read low 1 | locus YGL078C, strain dbp3, active compounds read low 1.02 | locus YGL086W, strain mad1, active compounds read low 1.02 | locus YGL248W, strain PDE1, active compounds read low 1.04 | locus YGR078C, strain PAC10, active compounds read low 1.03 | locus YGR135W, strain pre9, active compounds read low 1.03 | locus YGR252W, strain gcn5, active compounds read low 1 | [1] 1.02 | locus YHR079C, strain IRE1 (second series), active compounds read low 1 | locus YHR094C, strain hxt1, active compounds read low 1.04 | locus YHR129C, strain ARP1, active compounds read low 1.02 | locus YHR200W, strain rpn10, active compounds read low 1.01 | locus YIL066C, strain RNR3, active compounds read low 1.05 | locus YIL073C, strain SPO22, active compounds read low 1.11 | locus YIL125W, strain kgd1, active compounds read low 1.01 | locus YIR030C, strain dcg1, active compounds read low 1.02 | [2] 1.06 | locus YJL134W, strain LCB3, active compounds read low 1.01 | locus YJL168C, strain set2, active compounds read low 1.01 | locus YJL187C, strain SWE1 (second series), active compounds read low 1.03 | locus YJR043C, strain POL32, active compounds read low 1.02 | locus YJR075W, strain HOC1, active compounds read low 1.03 | locus YKL009W, strain mrt4, active compounds read low 1.06 | locus YKL068W, active compounds read low 1.01 | locus YKL085W, strain MDH1 (second series), active compounds read low 1.02 | locus YKL085W, strain MDH1, active compounds read low 1.02 | locus YKL190W, strain CNB1, active compounds read low 1 | locus YKR001C, strain vps1, active compounds read low 1.09 | locus YLR039C, strain RIC1, active compounds read low 1.08 | locus YLR058C, strain SHM2, active compounds read low 1.03 | locus YLR102C, strain apc9, active compounds read low 1.02 | locus YLR262C, strain YPT6, active compounds read low 1.09 | locus YLR268W, strain sec22, active compounds read low 1.06 | locus YLR330W, strain CHS5, active compounds read low 1.02 | locus YLR342W, strain FKS1 (second series), active compounds read low 1.06 | locus YLR371W, strain rom2, active compounds read low 1.01 | locus YLR418C, strain cdc73, active compounds read low 1.05 | locus YML016C, strain PPZ1, active compounds read low 1.02 | locus YML032C, strain rad52, active compounds read low 1.02 | locus YML124C, strain tub3, active compounds read low 1.01 | locus YMR078C, strain ctf18, active compounds read low 1.01 | locus YMR223W, strain ubp8, active compounds read low 1.04 | locus YMR263W, strain SAP30, active compounds read low 1.02 | locus YMR307W, strain GAS1, active compounds read low 1.19 | locus YNL067W, strain RPL9B, active compounds read low 1.02 | locus YNL128W, strain TEP1, active compounds read low 1.06 | locus YNL153C, strain GIM3, active compounds read low 1.03 | locus YNL233W, strain BNI4, active compounds read low 1 | locus YNL250W, strain rad50, active compounds read low 1.02 | locus YNL271C, strain bni1, active compounds read low 1.01 | locus YNL298W, strain CLA4, active compounds read low 1.01 | locus YNL307C, strain MCK1, active compounds read low 1.01 | locus YNL322C, strain KRE1, active compounds read low 1.01 | locus YNR052C, strain pop2, active compounds read low 1.01 | locus YOL012C, strain htz1 1.43 | locus YOL147C, strain pex11, active compounds read low 1.01 | locus YOR061W, strain CKA2, active compounds read low 1.04 | locus YOR069W, strain VPS5, active compounds read low 1.01 | locus YOR136W, strain idh2, active compounds read low 1.02 | locus YOR144C, strain elg1, active compounds read low 1.01 | locus YOR184W, strain ser1, active compounds read low 1.07 | locus YOR316C, strain cot1, active compounds read low 1.02 | locus YPL055C, strain LGE1, active compounds read low 1.03 | locus YPL241C, strain CIN2, active compounds read low 1.01 | locus YPR119W, strain clb2, active compounds read low 1.01 | locus YPR141C, strain kar3, active compounds read low 1.02 | locus YPR163C, strain tif3, active compounds read low 1.03 | locus YPR167C, strain met16, active compounds read low 1.02 | strain wtn01, active compounds read low 1.04

C[C@]12CCC3C(CC[C@H]4C[C@H](O)CC[C@]34C)C1CCC2=O (stereo partly specified)
active: [1] 0.63 | locus YHR079C, strain IRE1, active compounds read low 0.831 | [2] 0.736 | locus YJR066W, strain TOR1, active compounds read low 0.815
inactive: locus YLR113W, strain HOG1, active compounds read low 0.912 | locus YNL183C, strain NPR1, active compounds read low 0.837 | locus YOR231W, strain MKK1, active compounds read low 0.861 | locus YPL256C, strain CLN2, active compounds read low 0.853

Reference: PubChem BioAssay AID1159580 (chemical genetic matrix, 2015)
